# High-throughput results from PubChem BioAssay.
# ELG1 genotoxic: qHTS screen for small molecules that induce genotoxicity in human embryonic kidney (HEK293T) cells expressing luciferase-tagged ELG1; HEK293T ELG1-luciferase reporter, luminescence, 16 h; Potency, µM (highest dose often 46 µM), without a hit: top-dose activity change, positive = activation, hits mostly activators; 1.3% of 330,000 active; also: % of control where 0% means no effect; nearly all actives have a fitted effect of over 60% in size
#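 16 hr compound incubation (37 °C, 5% CO2) of HEK293T cells carrying luciferase-tagged ELG1; luciferase then measured by ONE-Glo luminescence after 30 min at RT.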
# Rab9 prom act: qHTS Assay for Rab9 Promoter Activators | Huh7 Rab9 promoter-luciferase reporter, luminescence, 24 h | Potency, µM (highest dose often 9.22 µM), without a hit: at the highest dose activation, negative = inhibition, usual class: activators | 2.8% of 320,000 active | AID 485297, 2010; also: % of control where 0% means no effect; nearly all actives have a fitted effect of over 60% in size
#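 Promoter activation is measured as luciferase luminescence in Huh7 cells stably transfected with a Rab9 promoter–luciferase construct, following 24 h compound exposure at 37 °C and 10 min reagent incubation at ambient temperature.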
# SMN2 splice up: qHTS Assay for Enhancers of SMN2 Splice Variant Expression; HEK293 SMN2-luciferase splicing reporter, luminescence, 30-36 h; Potency, µM (titrated, usually from 46.1 µM), inactives show top-dose activity change, positive = activation, usual class: activators; 2.8% of 210,000 active; AID 1458, 2008; also: % of control where 0% means no effect; nearly all actives have a fitted effect of over 55% in size
#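 HEK293 cells carry an SMN2 minigene-luciferase reporter in which exon 7 inclusion puts luciferase in frame. Cells were seeded at 2000 cells/well, attached for 10-12 hours, then exposed to compounds for 30-36 hours at 37C before ONE-Glo luminescence.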
# NPC1 prom act: qHTS Assay for NPC1 Promoter Activators; Huh7 NPC1 promoter luciferase reporter, 24 h; Potency, µM (titrated, usually from 9.22 µM), without a hit: top-dose activation, usual class: activators; 2.4% of 320,000 active; AID 485313, 2010; also: % of control where 0% means no effect; nearly all actives have a fitted effect of over 60% in size
#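 Readout is luciferase luminescence, reflecting NPC1 promoter activation in stably transfected Huh7 cells after 24 h compound exposure at 37 °C in reduced-serum medium with 10% FBS.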
# FLuc counter: qHTS profiling assay for firefly luciferase inhibitor/activator using purifed enzyme and Km concentrations of substrates (counterscreen for miR-21 project); Luciferin 4-monooxygenase (Photinus pyralis), P08659; purified FLuc, Km substrates, luminescence inhibition; 6.9% of 360,000 active; AID 588342, 2011; Potency, µM (highest dose often 57.5 µM), without a hit: at the highest dose activity change, negative = inhibition, usual class: inhibitors;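 also: plate controls were vehicle for no effect and reference inhibitor for full effect; nearly all actives have a fitted effect of over 55% in size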
# Target sequence (P08659 whole entry, looked up): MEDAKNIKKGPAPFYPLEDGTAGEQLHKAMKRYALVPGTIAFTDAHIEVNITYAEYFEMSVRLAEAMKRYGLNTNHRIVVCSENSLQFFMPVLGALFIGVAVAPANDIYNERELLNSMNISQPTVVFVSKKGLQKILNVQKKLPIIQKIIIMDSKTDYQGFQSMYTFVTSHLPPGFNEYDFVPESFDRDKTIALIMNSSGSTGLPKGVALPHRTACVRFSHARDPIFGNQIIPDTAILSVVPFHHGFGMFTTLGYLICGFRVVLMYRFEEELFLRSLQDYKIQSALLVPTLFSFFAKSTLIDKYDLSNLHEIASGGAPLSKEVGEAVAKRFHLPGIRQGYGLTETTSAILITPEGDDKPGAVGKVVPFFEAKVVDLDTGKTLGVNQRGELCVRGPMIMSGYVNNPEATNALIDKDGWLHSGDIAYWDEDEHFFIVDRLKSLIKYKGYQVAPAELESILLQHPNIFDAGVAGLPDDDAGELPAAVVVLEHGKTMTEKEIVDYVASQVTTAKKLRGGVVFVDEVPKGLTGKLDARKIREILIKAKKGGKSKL
#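 Purified P. pyralis luciferase, 10 nM final, with Km-level 10 uM D-luciferin and 10 uM ATP in 50 mM Tris acetate pH 7.5, 10 mM Mg acetate, 0.01% Tween-20, 0.05% BSA; 6-point qHTS titration about 60 µM downward; luminescence read.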
# ELG1 DNA repair: qHTS screen for small molecules that inhibit ELG1-dependent DNA repair in human embryonic kidney (HEK293T) cells expressing luciferase-tagged ELG1 | HEK293T ELG1-luciferase reporter, luminescence, 16 h; DNA damage induced by 5-fluorouridine | Potency, µM (highest dose often 46.1 µM), inactives show at the highest dose activity change, negative = inhibition, most hits filed as inhibitors | 2.3% of 330,000 active | AID 504467, 2011; also: % is scaled to controls: 0 for no effect and ±100 for the full control effect; nearly all actives have a fitted effect of over 55% in size
#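 Reporter activity after DNA damage by 5-fluorouridine is monitored. Compound-treated cells incubate 16 hr at 37 °C, then ONE-Glo is added for 30 min before luminescence reading.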
# The depositor's hits bear a star; ? = inconclusive; . = no result shown; [ ] = another dose, or the depositor's remark. Shown are actives, neighbours in structure and some others; about 9.2% of the full set was active somewhere. Calls follow the shape of the dose curve; as a rule, active = well fitted curve in the direction sought with a large enough effect; inconclusive = small, poorly fitted or top-dose-only effect, or another doubt; inactive = no such curve, though single readings can be large; an effect the other way counts as inactive or inconclusive. Potency is read from the fitted curve at half-maximal effect.
SMILES,ELG1 genotoxic,Rab9 prom act,SMN2 splice up,NPC1 prom act,FLuc counter,ELG1 DNA repair
COc1ccc(NC(=O)CN(C)CC(=O)Nc2ccc3c(c2)CCC3)cc1,-1.6%,1.5%,-7.7%,-7.5%,-1.2%,-4.4%
COc1cccc(C(=O)Nc2nc3c(s2)CCCC3)c1,.,.,.,.,1.9µM*,.
Cc1nc(NC(=O)COC(=O)c2ccc(CO)cc2)c(Cl)cc1Cl,-1.4%,.,.,.,.,13.7%
O=C(/C=C/c1ccccc1)c1ccccc1,?,-3.5%,-29.6%,0.1%,2.39µM*,?
Cc1ccc2nc(Cc3ccc(N)cc3)oc2c1,11.6µM*,3.16µM*,?,3.55µM*,13.5µM*,?
Cc1n[nH]c(=S)n1/N=C/c1ccc(OCc2ccc(Cl)cc2)cc1,1.9%,12.6%,-6.0%,14.7%,19µM*,?
COc1cc(OC)cc(C(=O)NNC(=O)c2ccccn2)c1,?,-3.9%,.,-4.4%,3.1%,?
COc1ccc2[nH]c(C(=O)Nc3ccc(F)cc3Br)cc2c1,0.4%,-2.7%,.,-29.3%,-12.1%,0.3%
O=C(c1ccccc1Br)N1CCc2c([nH]c3ccccc23)C1,-3.9%,-4.1%[1.84 µM],.,-4.8%,3.0%,-4.1%
CCN(CC)C1CCN(Cc2cn[nH]c2-c2ccc(OC)c(F)c2)C1 (stereo not given),1.8%,10.7%,.,-1.7%,-1.3%,-15.3%
COc1ccc(-c2noc(-c3ccccc3C(=O)Nc3cccnc3)n2)cc1,-8.7%,28.7%,4.7%,15.5%,13.5µM*,?
COc1ccc(/C=N/NC(=O)CSc2ccccn2)cc1OC,8.8%,19.8%,.,13.3%,19µM*,?
Cc1cc(Cl)n2c(nc3ccccc32)c1C#N,?,-9.6%,-107.1%,-18.9%,-4.2%,20.6µM*
O=C(Nc1ccsc1C(=O)O)c1ccccc1,12.0%,12.1%,.,5.6%,23.9µM*,?
O=C(NNc1cc(Cl)ccc1Cl)C1CCC1,1.2%,1.3%,.,2.1%,4.4%,-1.7%
COCCN1CCN(c2cc(-c3ccccc3)nc3cc(-c4cccc(F)c4)nn23)CC1,-13.0%,-3.2%,-104.0%,-5.6%,1.0%,14.6µM*
Cc1ccc(OCC(=O)N/N=C\c2cn(Cc3ccccc3)c3ccccc23)cc1C,-3.5%,6.8%,-27.5%,-0.7%,0.2%,-14.1%
Cc1cc(/C=N/NC(=O)c2ccccc2F)c(C)n1-c1ccccc1,?,0.631µM*,12.6µM*,2.51µM*,2.13µM*,?
CN1CCN(CC(=O)Nc2nnc(-c3cccs3)s2)CC1,3.8%,-1.3%,-8.2%,6.6%,-2.1%,?
Fc1ccc(CNc2nc(-c3ccc(Cl)cc3)cc(C(F)(F)F)n2)cc1,.,.,-13.6%,.,-1.9%,.
C[C@H]1Cc2c(-c3ccccc3)nc3c(c2CO1)CN(S(=O)(=O)c1ccc2c(c1)OCCN2C)CC3,.,.,-4.2%[9.22 µM],.,.,.
COc1cc(OC)c(C(=O)O/N=C(\N)c2ccccn2)cc1OC,4.5%,13.7%,.,9.6%,-4.3%,12.4%
CCOc1cc2sc(N3CCC(C(=O)Nc4cc(C)cc(C)c4)CC3)nc2cc1Br,.,.,.,.,-1.3%,.
Cc1ccccc1-c1nc(Cc2ccc(Cl)cc2)no1,23.1µM*,2.2%,24.2%,13.6%,?,?
O=C(CSc1nnc(-c2ccccc2O)o1)N1CCOCC1,?,3.16µM*,.,?,?,?
